{
  "source": "PubChem BioAssay (NCATS)",
  "note": "Unmarked numbers belong to inactive results. Active and inactive are the calls of the source. Calls follow the shape of the dose curve; as a rule, active = well fitted curve in the direction sought with a large enough effect; inconclusive = small, poorly fitted or top-dose-only effect, or another doubt; inactive = no such curve, though single readings can be large or run the other way.",
  "data": [
    {"biological_target": "Hexokinase-4 (Homo sapiens) + Glucokinase regulatory protein (Homo sapiens) (UniProt P35557+Q14397)", "sequence (P35557 whole entry, looked up)": "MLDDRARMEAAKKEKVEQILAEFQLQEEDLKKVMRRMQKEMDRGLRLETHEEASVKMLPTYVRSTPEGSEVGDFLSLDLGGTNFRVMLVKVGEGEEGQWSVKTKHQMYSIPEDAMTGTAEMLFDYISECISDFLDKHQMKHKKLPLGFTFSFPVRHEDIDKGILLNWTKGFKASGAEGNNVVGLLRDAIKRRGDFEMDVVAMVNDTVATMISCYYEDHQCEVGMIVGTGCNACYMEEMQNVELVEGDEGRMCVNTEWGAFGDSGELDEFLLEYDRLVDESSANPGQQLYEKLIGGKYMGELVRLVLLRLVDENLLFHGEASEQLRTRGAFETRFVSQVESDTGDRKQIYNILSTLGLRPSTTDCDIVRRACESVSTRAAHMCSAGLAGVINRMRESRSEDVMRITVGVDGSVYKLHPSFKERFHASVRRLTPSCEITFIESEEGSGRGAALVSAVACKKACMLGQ", "sequence (Q14397 whole entry, looked up)": "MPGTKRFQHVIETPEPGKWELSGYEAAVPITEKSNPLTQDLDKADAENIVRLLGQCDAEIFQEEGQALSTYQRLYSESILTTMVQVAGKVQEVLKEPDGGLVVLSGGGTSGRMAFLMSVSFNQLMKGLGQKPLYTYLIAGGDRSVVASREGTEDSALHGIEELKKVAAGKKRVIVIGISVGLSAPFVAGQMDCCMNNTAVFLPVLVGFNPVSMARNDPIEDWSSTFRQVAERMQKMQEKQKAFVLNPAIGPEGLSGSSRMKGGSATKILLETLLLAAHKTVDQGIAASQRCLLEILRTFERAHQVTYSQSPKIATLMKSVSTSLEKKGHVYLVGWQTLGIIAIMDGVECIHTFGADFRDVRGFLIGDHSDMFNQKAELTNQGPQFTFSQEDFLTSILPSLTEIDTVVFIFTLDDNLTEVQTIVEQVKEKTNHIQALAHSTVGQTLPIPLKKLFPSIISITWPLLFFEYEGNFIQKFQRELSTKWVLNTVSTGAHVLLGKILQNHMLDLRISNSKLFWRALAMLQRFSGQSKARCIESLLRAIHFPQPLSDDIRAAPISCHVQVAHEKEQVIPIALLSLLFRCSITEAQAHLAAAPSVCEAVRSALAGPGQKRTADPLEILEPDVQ", "test": "qHTS assay for inhibitors of recombinant human GCK-GKRP interaction: ADP-Glo assay (AID 743206);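 also: plate controls were DMSO plus enzyme for no effect and no enzyme for full effect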", "conditions": "ADP-Glo luminescence, 60 min, 0% = vehicle-only wells with enzyme present; series mostly up to 76.9 µM; activity, positive = activation: at the top concentration", "source_text": "Glucokinase (GCK) is a glucose sensor in hepatocytes and pancreatic beta-cells. Hepatic GCK is regulated by glucokinase regulatory protein (GKRP), which is predominantly localized to the liver. GKRP binds to GCK inhibiting its activity in the fasting state while in the presence of glucose the GKRP is displaced. There is an additional layer of regulation by fructose 1-phosphate and fructose 6-phosphate, which inhibit and enhance the GCK-GKRP interaction, respectively. GCK plays a role in glucose homeostasis and there is an interest in the development of strategies to activate GCK to lower blood glucose levels in type 2 diabetes. To date the majority of effort has focused on direct activation of GCK and the assays developed herein look to activate GCK by inhibiting its binding to GKRP. A compound that inhibits the interaction of GCK with GKRP could be important for the treatment of diabetes and can also be used as a tool compound to further elucidate GCK-GKRP biology. To that end, we have developed a sensitive HTS biochemical assay where in GCK activity is coupled to luciferase to interrogate the GCK-GKRP interaction. This assay was screened against a small compound library to look for modulators of activity.\n2 uL of 15 nM GST-GCK and 15 nM FLAG-GKRP proteins with 2 uM S6P (columns 1-2, 4-48; Millipore, Billerica, MA) are dispensed into Greiner, white solid-bottom 1536-well assay plates; columns 3 receive buffer without GCK as a control for maximum inhibition. Compounds (23 nL) are then transferred via Kalypsys pin tool equipped with 1536-pin array (10 nL slotted pins, V&P Scientific, San Diego, CA). The library compounds are in columns 5-48 and columns 1-4 serve as controls with DMSO in columns 1 and 3 and 26 mM 1:1.5 fold serial of gluckokinase activator (GKA-EMD) in column 2 and 26 mM of the glucokinase activator (GKA-EMD) in column 4. Following addition of compound, 1 uL of ATP […] is added, and the plate is incubated for 60 minutes at room temperature. The amount of ADP is then quantified by the ADP-Glo Kit (Promega, Madison, WI). First, 2 uL of the first kit reagent is added, and the reaction is incubated for 45 minutes; then, 4 uL of the second kit reagent are added and the reaction is incubated for 30 minutes at which time the luminescence is read on a Viewlux plate reader (Perkin-Elmer, Waltham, MA). The final concentration of reagents in the reaction are 0.4 mM ATP, 25 mM Hepes pH 7.6, 25 mM KCl, 2 mM MgCl2, 1 mM DTT, 0.025% BSA, 0.01% Tween 20, 5 mM glucose. Data are normalized to DMSO-treated control columns with (maximum signal) and without (minimum signal) enzyme.", "units": {"activity, positive = activation": "%"}, "values": [
      {"compound": "Clc1ccc(Cn2c(CN3CCCC3)nc3ccccc32)cc1", "activity, positive = activation": 3.26},
      {"compound": "O=c1c(-c2ccc(O)cc2)coc2cc(O)ccc12", "activity, positive = activation": 0.754},
      {"compound": "COC(=O)[C@@H]1[C@H]2C[C@H]3c4[nH]c5ccccc5c4CCN3C[C@@H]2CC[C@@H]1O", "activity, positive = activation": -0.413},
      {"compound": "CC1=C(/C=C/C(C)=C/C=C/C(C)=C/C(=O)Nc2ccc(O)cc2)C(C)(C)CCC1", "activity, positive = activation": -0.556},
      {"compound": "CC(=O)N[C@@H](CS)C(=O)O", "activity, positive = activation": 1.65},
      {"compound": "CC(=O)c1ccc(S(=O)(=O)NC(=O)NC2CCCCC2)cc1", "activity, positive = activation": 3.93},
      {"compound": "COc1cccc(-c2cc(=O)c3ccccc3o2)c1N", "activity, positive = activation": -2.77},
      {"compound": "COc1ccccc1N1CCN(CCCNc2cc(=O)n(C)c(=O)n2C)CC1", "activity, positive = activation": -0.261},
      {"compound": "CCN(CC)CCNC(=O)c1ccc(N)cc1", "activity, positive = activation": 3.16},
      {"compound": "CC(=O)O[C@]1(C(C)=O)CC[C@H]2[C@@H]3C=C(Cl)C4=CC(=O)[C@@H]5C[C@@H]5[C@]4(C)[C@H]3CC[C@@]21C", "activity, positive = activation": 1.27},
      {"compound": "CCN(CC)CCOC(=O)c1ccc(N)cc1", "activity, positive = activation": 2.54},
      {"compound": "CCCCC1C(=O)N(c2ccccc2)N(c2ccccc2)C1=O", "activity, positive = activation": 3.7},
      {"compound": "NC(N)=Nc1nc(CSCC/C(N)=N/S(N)(=O)=O)cs1", "activity, positive = activation": 3.25},
      {"compound": "CCCNC(=O)NS(=O)(=O)c1ccc(Cl)cc1", "activity, positive = activation": -2.35},
      {"compound": "CC(=O)CCCCn1c(=O)c2c(ncn2C)n(C)c1=O", "activity, positive = activation": 1.62},
      {"compound": "CC(C)OC(=O)C(C)(C)Oc1ccc(C(=O)c2ccc(Cl)cc2)cc1", "activity, positive = activation": 3.4},
      {"compound": "CC1(C)CCC2=C(O1)c1ccccc1C(=O)C2=O", "activity, positive = activation": 1.94},
      {"compound": "CC/C(=C(\\c1ccccc1)c1ccc(OCCN(C)C)cc1)c1ccccc1", "activity, positive = activation": -0.942},
      {"compound": "C[N+](C)(C)CCCCCC[N+](C)(C)C", "outcome": "inactive"},
      {"compound": "Clc1ccc(C(c2ccc(Cl)cc2)n2cc[n+](CC(OCc3ccc(Cl)cc3Cl)c3ccc(Cl)cc3Cl)c2)cc1", "note": "(stereo unspecified)", "activity, positive = activation": -25.4},
      {"compound": "O=C1NCC2(CCN(CCc3ccccc3)CC2)O1", "activity, positive = activation": 3.54},
      {"compound": "CCN(CC)C(=O)c1ccc(O)c(OC)c1", "activity, positive = activation": -0.235},
      {"compound": "Cc1cccc(C)c1OCC(C)N", "note": "(stereo unspecified)", "activity, positive = activation": 1.03},
      {"compound": "O=C1NC(=O)C(c2ccccc2)(c2ccccc2)N1", "outcome": "inactive"},
      {"compound": "NCCS", "activity, positive = activation": 1.34},
      {"compound": "O=c1cc(-c2ccc(O)cc2)oc2cc(O)cc(O)c12", "activity, positive = activation": -2.01},
      {"compound": "CN(C)CCC(c1ccccc1)c1ccccn1", "note": "(stereo unspecified)", "activity, positive = activation": 2.35},
      {"compound": "COc1ccc(Cc2nccc3cc(OC)c(OC)cc23)cc1OC", "activity, positive = activation": -1.42},
      {"compound": "CCCCCN(C)CCC(O)(P(=O)(O)O)P(=O)(O)O", "activity, positive = activation": 1.45},
      {"compound": "O=C(NCCN1CCOCC1)c1ccc(Cl)cc1", "activity, positive = activation": 4.38},
      {"compound": "CCN1CCC[C@H]1CNC(=O)c1cc(S(N)(=O)=O)ccc1OC", "activity, positive = activation": 0.271}
    ]}
  ]
}
